In all, about 5,000 compounds went through this assay and about 3,900 (78%) were called active. Rule as the data show it: active = inhibition above about 22%; inactive = the rest. The set was probably picked from earlier hits. These entries were drawn from the full list.
Experiment: fluorescence retest of MPTP screen hits in isolated mitochondria, single concentration (AID 624504);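 also: 0% = DMSO vehicle and 100% = positive control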
Conditions: membrane potential, Rhodamine 123 fluorescence, at 10 µM, hits give high values

SMILES	inhibition
O=C(NNc1ccccc1Cl)C(O)(c1cccc(C(F)(F)F)c1)c1cccc(C(F)(F)F)c1	83.9% (active)
CN(C(=O)Nc1ccc(Cl)cc1)n1cnc2ccccc2c1=O	89.2% (active)
Fc1ccc(N2N=C(c3cccs3)CC2c2ccco2)c(F)c1 (centres undefined)	-15.1% (inactive)
Cc1ccc(NC(=S)NC(NC(=O)Cc2cccc3ccccc23)C(Cl)(Cl)Cl)cc1 (centres undefined)	70.9% (active)
Cc1ccc2c(c1)C1CN(C)CCC1N2S(=O)(=O)c1ccc(Oc2ccc([N+](=O)[O-])cc2)cc1 (centres undefined)	-16.2% (inactive)
CN1CCC[C@@H]1CCO[C@](C)(c1ccccc1)c1ccc(Cl)cc1	-12.2% (inactive)
Cc1nc2ccccc2cc1OCc1ccc(F)cc1	100% (active)
O=C(CC(O)(C(F)(F)F)C(F)(F)F)Nc1ccc(Cl)c(Cl)c1	84.9% (active)
COc1ccc2sc(N(CCCN(C)C)C(=O)c3ccc(S(=O)(=O)N(C)C4CCCCC4)cc3)nc2c1	-15.4% (inactive)
Cc1ccc(C)c(S(=O)(=O)N2CCN(c3ncnc4sccc34)CC2)c1	104% (active)
CC(NC(=S)Nc1ccccc1)C1COc2ccccc2O1 (centres undefined)	87% (active)
CCCCCC(O)c1cccc(OCc2ccc3ccccc3n2)c1 (centres undefined)	76.1% (active)
O=C(/C(=C/c1cccc(Cl)c1)c1nc2ccccc2[nH]1)c1ccccc1	77.4% (active)
O=c1c2ccccc2nc2n1C(CSCc1ccccc1)CS2 (centres undefined)	26.1% (active)
CC1(C)CC(=O)c2sc(N)nc2C1	1.93% (inactive)
C[C@@H](CN1CCC[C@H]1CN1C(N)=NC[C@@H]1Cc1ccccc1)N1C[C@@H](Cc2ccccc2)N(CCCC2CCCC2)C1=N	7.61% (inactive)
O=C(Nc1ccc(Cl)cc1)Nc1ccc(Oc2cccnc2)nc1	94.2% (active)
O=C(c1ccc(Cl)cc1)c1ccc(OCC(O)CN2CCCCC2)cc1 (centres undefined)	-2.35% (inactive)
CC(=O)c1c(C)[nH]c(C(=O)COC(=O)c2cccc(S(=O)(=O)N(C)c3ccccc3)c2)c1C	90.1% (active)
c1ccc2c(c1)C(=NC1CCCCC1)NC2=NC1CCCCC1	92.1% (active)
CCCc1nc2scc(-c3ccc(C)cc3)c2c(=O)n1N	20.9% (active)
Cc1ccc(CC(=O)Nc2ccc(OC(F)F)c(Cl)c2)cc1C	89.8% (active)
COc1ccc(Cn2c(=O)sc3ccccc32)cc1OC	38.6% (active)
COc1ccc(CC(=O)Nc2nc(-c3ccc(F)c(F)c3)cs2)cc1OC	94.5% (active)
O=C(Cc1ccsc1)N1CCN(S(=O)(=O)c2cc(C(F)(F)F)cc(C(F)(F)F)c2)CC1	86.7% (active)

SMILES	inhibition
CN1CCN(CCNC(=O)Nc2ccc([N+](=O)[O-])cc2)CC1	75.1% (active)
C=CC[n+]1c(-c2ccc(C)cc2)csc1NNC(=O)Nc1ccccc1	83.2% (active)
COc1ccc(Br)cc1C(=O)NC(=S)Nc1cc(-c2nc3ccccc3[nH]2)ccc1C	51% (active)
O=[N+]([O-])c1ccc(N/N=C/c2ccccc2)cc1	81.9% (active)
S=C(NCCCc1ccccc1)Nc1ccc(Br)cc1	91.8% (active)
Cc1ccc(F)cc1NC(=O)Cc1nn(C)c(=O)c2ccccc12	29.6% (active)
COCCn1c(CN2CCC(Cc3ccccc3)CC2)nc2c1c(=O)n(C)c(=O)n2C	10.1% (inactive)
S=C(Nc1cccc(Cl)c1)Nc1ccc2c(c1)OCCO2	100% (active)
COc1ccc(NS(=O)(=O)c2cc(NC(=O)CC(=O)c3ccc([N+](=O)[O-])cc3)ccc2C)cc1	66.5% (active)
N#C[C@]1(S(=O)(=O)c2ccccc2)C[C@@H]2ON=C(c3cccc(Br)c3)[C@@H]2C1	90.7% (active)
O=C(NNc1c2ccccc2nc2ccccc12)c1cc2ccccc2cc1O	31.4% (active)
O=C(Nc1ccc(OC(F)(F)F)cc1)c1ccc2c(c1)no[n+]2[O-]	88.6% (active)
O=C(CCN1C(=O)/C(=C/c2cccs2)SC1=S)NNC(=O)c1cccc(O)c1	49% (active)
COc1ccc2oc(-c3cccc(NC(=O)CSc4ccc(Cl)cc4)c3)nc2c1	70.8% (active)
CCOC(=O)c1c(NC(=O)CSc2cn(CC)c3ccccc23)sc2c1CCC2	-4.21% (inactive)
Cc1nnc(NC(=O)Nc2ccc(Cl)c(Cl)c2)s1	94% (active)
Nc1nnc(SCC(=O)Nc2ccc3nc(SCC(=O)Nc4ccccc4)sc3c2)s1	77.9% (active)
COc1cc(CNCc2ccc(OC)c3ccccc23)cc(OC)c1OC	75.8% (active)
CCCCc1nc(NCCN)c(C#N)c2c1CSC(C)(C)C2	-9.33% (inactive)
O=C(Nc1nc2c(F)cc(F)cc2s1)C1COc2ccccc2O1 (centres undefined)	76.6% (active)
CCCOc1ccc(Cc2c(Cl)nc(SC)nc2NC)cc1	93.6% (active)
O=C(Nc1nnc(SCc2ccc(Cl)cc2Cl)s1)C1COc2ccccc2O1 (centres undefined)	72.7% (active)
O=C(NCCNc1ccc([N+](=O)[O-])cc1)c1cccc2c(Br)cccc12	84.9% (active)
Cc1nc2c(OCc3ccc(Cl)cc3)cccn2c1N(C)Cc1cccs1	106% (active)
Cc1ccc(-c2nc(-c3cccnc3)sc2CC(=O)Nc2ccc(C)c(Cl)c2)cc1	90.8% (active)

SMILES	inhibition
Cc1cccc(NC(=S)Nc2ccc(Cl)c(Cl)c2)c1	90.8% (active)
COc1cc(NS(=O)(=O)c2ccc(NC(C)=O)cc2)cc(OC)c1	47.9% (active)
CS(=O)(=O)N(CC(=O)Nc1ccc(Cl)c(Cl)c1)C1CCCCC1	82.4% (active)
Cc1nc2c(OCc3cccc(Cl)c3)cccn2c1N(C)CC1CC1	107% (active)
COc1cccc(CNc2nc(NCc3cccs3)nc3ccsc23)c1	102% (active)
NC(N)=N/N=C/c1ccc(Cl)c([N+](=O)[O-])c1	-8.15% (inactive)
O=C(NC(Nc1nc2ccc([N+](=O)[O-])cc2s1)(C(F)(F)F)C(F)(F)F)c1ccccc1	81.4% (active)
CCCCCc1c(Cc2ccccc2)ncn1CCc1ccccc1OC	106% (active)
O=c1c2ccccc2nc2n1C(CSCc1cccc(C(F)(F)F)c1)CS2 (centres undefined)	80.9% (active)
Brc1ccc(CSc2ccc(-c3ccco3)nn2)cc1	-1.72% (inactive)
Cc1ccc(Sc2ccc(NC(=O)c3ccc(F)cc3)cc2C#N)cc1	99.4% (active)
O=C(CSc1nc(-c2ccccc2)cs1)Nc1cccc([N+](=O)[O-])c1	80.1% (active)
CCOC(=O)c1cc2cc(-c3c(C(=O)OCC)oc4cc(O)cc(O)c4c3=O)ccc2o1	47.3% (active)
O=C(NCCCN1CCN(c2ccc(F)cc2)CC1)Nc1ccc([N+](=O)[O-])cc1	89.6% (active)
Cc1cccc(NC(=O)Nc2cccc(Oc3c(F)c(F)c(F)c(F)c3F)c2)c1	62.1% (active)
Oc1c(Br)cccc1/C=N/Nc1c(F)c(F)c(F)c(F)c1F	72.3% (active)
CCCCCOC(=O)NCCOC(=O)Nc1ccc(C(=O)OCC)cc1	72.7% (active)
O=C(Nc1ccc(C2CC2(Cl)Cl)cc1)c1cccc([N+](=O)[O-])c1 (centres undefined)	78.1% (active)
CCc1cc2c(NC3CCCC3)ncnc2s1	59.8% (active)
O=C(c1ccc(N2CCCC2=O)cc1)N1CCN(c2ccc(C(F)(F)F)cc2[N+](=O)[O-])CC1	76% (active)
COc1cc(CC(=O)Nc2nc(-c3ccc(F)c(F)c3)cs2)cc(OC)c1OC	93.2% (active)
O=[N+]([O-])c1ccc(NS(=O)(=O)c2ccccc2)c(Cl)c1	97.2% (active)
CN(Cc1cccnc1)C(=O)c1cc(COc2ccc3ncccc3c2)on1	73% (active)
O=C1CCCN1CCCNC(=S)Nc1ccc(F)c(Cl)c1	90.3% (active)
